# Only some compounds are listed: those with a hit (about 19% of all), similar ones and a draw of the others.
# ELG1 DNA repair – ELG1-dependent DNA repair inhibition | HEK293T ELG1-luciferase reporter, luminescence, 16 h; DNA damage induced by 5-fluorouridine | Potency, µM (titrated, usually from 46.1 µM), inactives show at the top dose activity change, negative = inhibition, usual class: inhibitors | 330,000 compounds, 2.3% hits; note: potency is the fitted concentration of half-maximal effect; nearly all actives have a fitted effect of over 55% in size
#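 Luminescence from the luciferase reporter, measured 30 min after ONE-Glo reagent at room temperature, was the read-out. Beforehand, 2,000 cells per well were exposed for 16 hr at 37 °C to 5-fluorouridine together with compound or vehicle.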
# HT1080 IDH1KD tx – kills HT-1080 cells with IDH1 knockdown. HT-1080 IDH1 knockdown viability, ATP luminescence, 48 h. Potency, µM (titrated, usually from 46.1 µM), without a hit: at the highest dose activity, negative = toxicity, usual class: cytotoxic. 360,000 compounds, 2% hits;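 note: potency is the fitted concentration of half-maximal effect; 0% = DMSO wells and -100% = cell-free medium wells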
#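 After a 2 h attachment period, IDH1KD HT-1080 cells took pin-transferred compound for 48 h at 37 °C; ATP-based luminescence after 10 min room-temperature reagent incubation reported viability.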
# TDP1 cell noCPT – qHTS for Inhibitors of human tyrosyl-DNA phosphodiesterase 1 (TDP1): qHTS in cells in absence of CPT | DT40 Tdp1-/- hTDP1 cells, no CPT, ATP luminescence, 48 h | 420,000 compounds, 15% hits | AID 686978, 2013 | Potency, µM (titrated, usually from 46.2 µM), inactives show at the top dose activity change, negative = growth inhibition, most hits filed as inhibitors; note: potency is the fitted concentration of half-maximal effect; nearly all actives have a fitted effect of over 55% in size
#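 Growth kinetics read by CellTiter-Glo luminescence after ≥48 hr at 37 °C. Cells: DT40 Tdp1-/- stably carrying human TDP1, 400 per well, compound exposure in the absence of CPT (DMSO vehicle).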
# HT1080-NT tox – kills 2HG-producing HT-1080-NT fibrosarcoma cells; HT-1080-NT fibrosarcoma viability, CellTiter-Glo ATP luminescence, 48 h; Potency, µM (top dose mostly 46.1 µM), for the others: top-dose activity, negative = less viability, usual class: cytotoxic; 360,000 compounds, 1.6% hits; AID 686970;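 note: NT is the 2HG producing partner of a matched IDH1 knockdown line; potency is the fitted concentration of half-maximal effect; 0% = DMSO-treated cells and -100% = media-only wells without cells; nearly all actives have a fitted effect of over 55% in size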
#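 Compounds were tested in concentration-response format on HT-1080-NT cells for 48 hours at 37 degrees C. Cell viability came from CellTiter-Glo luminescence; curves were classified by r2, response magnitude and activity.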
# TDP1 cell CPT – growth inhibition of DT40 Tdp1-/-;hTDP1 cells with camptothecin (screen for TDP1 inhibitors); AID 686979; Potency, µM (titrated, usually from 46.2 µM), for inactives: top-dose activity change, negative = growth inhibition, most hits filed as inhibitors; 420,000 compounds, 12% hits; chicken DT40 Tdp1-/-;hTDP1 cells + 20 nM CPT, ATP luminescence, 48 h; note: potency is the fitted concentration of half-maximal effect; nearly all actives have a fitted effect of over 55% in size
#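 Cell growth measured by CellTiter-Glo luminescence after a minimum 48 h, 37 C compound exposure with 20 nM CPT in Tdp1-knockout DT40 cells stably expressing hTDP1, seeded 400/well; qHTS titration format.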
# IL1B secr inh – inhibitors of inflammasome signaling (IL-1 beta secretion); THP-1 LPS/ATP IL-1B secretion, AlphaLISA, 16 h; stronger effect = lower value; activity change, % at 57.5 µM; 360,000 compounds, 4.7% hits; AID 743279; in the data active = activity change below about -50%; inconclusive = mostly about -30% to -49%
#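 THP-1 cells pretreated 1 hr with compounds (up to 57.5 uM final), then stimulated with LPS (250 ng/mL final) plus ATP (1.25 mM final); secreted IL-1B measured by AlphaLISA after 16 hr, decreased signal indicating inhibition.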
# * marks the source's active call; other numbers are inactive results; ? = inconclusive; / = no result given; [ ] = dose if it differs, or a comment. Unless noted, calls come from the whole dose curve; as a rule, active = well fitted curve in the direction sought with a large enough effect; inconclusive = small, poorly fitted or top-dose-only effect, or another doubt; inactive = no such curve, though single readings can be large; an effect the other way counts as inactive or inconclusive. Unless noted, % is set by controls: 0 for no effect and ±100 for the full control effect.
SMILES,ELG1 DNA repair,HT1080 IDH1KD tx,TDP1 cell noCPT,HT1080-NT tox,TDP1 cell CPT,IL1B secr inh
CCN(CC)C(=O)C1=C(C)N(CCCN2CCCC2=O)C(=O)C(CC(=O)NCc2ccco2)C1 (stereo unspecified),/,8%,-16%,2%,2%,-7
COc1ccc([C@H]2CC(=O)C=C(c3cc(F)ccc3OC)C2)cc1,-26%,?,-58%,?,?,-3
CCOC(=O)N1CCN(C2=Nc3cccc4cccc2c34)CC1,-3%,-22%,-28%,0%,-8%,/
CC(C)C(=O)Nc1nc(-c2ccccc2)ns1,?,-8%,-14%,2%,-24%,5
CC(C)c1ccc(NC(=O)c2cc(Br)ccc2Br)cc1,0%,0%,26µM*,-11%,?,-17
COc1ccc2oc(-c3cccc(NC(=O)c4cc([N+](=O)[O-])ccc4N4CCOCC4)c3)nc2c1,/,/,?,/,13µM*,/
CCC(=O)NC(=S)Nc1ccc(NC(=S)NC(=O)c2ccccc2)cc1,3%,-2%,18µM*,-7%,?,1
COc1ccc(-n2c(/C=C/c3ccccc3F)nc3cc(OC)c(OC)cc3c2=O)cc1Cl,/,/,18µM*,/,15µM*,/
Cc1oc(C(C)(C)C)cc1C(=O)NCc1ccc2c(c1)OCO2,8%,-1%,?,4%,-8%,14
Cc1ccc(N(C)C(=O)N2CCN(S(=O)(=O)c3c(C)cc(C)cc3C)CC2)cc1,?,10%,11%,4%,-22%,-24
COc1ccc(NC(=O)COc2cccc3c2OC(C)(C)C3)cc1OC,?,0%,13µM*,-11%,21µM*,0
CCOc1ccc(CCNC(=O)c2nn(C)c3c2CSc2ccccc2-3)cc1,/,/,?,/,16µM*,/
CCOC(=O)c1oc2ccccc2c1CN1CCCCC1,25%,5%,-1%,11%,-12%,2
CCc1c(-c2cccc(OC)c2)ncn1Cc1cccc(-c2ccccc2)c1,/,?,8.2µM*,7.3µM*,6.5µM*,-16
Cc1cccc(Nc2nc(-c3ccc(F)cc3)cs2)n1,?,-15%,?,-3%,12µM*,-22
O=C1CC(c2ccc(F)cc2)Cc2nc(N3CCc4ccccc43)ncc21 (stereo unspecified),7%,/,/,/,/,/
Cc1ccnc(NC(=O)CCC(=O)N(CC(=O)NC(C)(C)C)c2ccc3c(c2)OCO3)c1,-2%,11%,-8%,5%,6%,-8
COc1ccc(C(CNC(=O)c2ccc(S(=O)(=O)Nc3ccc(F)cc3)cc2)N(C)C)cc1 (stereo unspecified),1%,?,23µM*,?,16µM*,23
CCc1ccc(-c2cc(C)no2)cc1S(=O)(=O)N1CCN(c2cc(C)ccc2C)CC1,?,-5%,16µM*,-1%,?,-9
CCN(CC)C(=O)c1ccc2nc(-c3ccccc3)c(-c3ccccc3)nc2c1,?,9%,21µM*,5%,?,-3
O=C(Cn1ncc2c1-c1ccccc1OC2)N1CCN(Cc2ccc3c(c2)OCO3)CC1,23µM*,1%,?,-25%,-30%,14
CC(=O)N1CCc2cc(S(=O)(=O)CCC(=O)N3CCN(c4cc(C)ccc4C)CC3)ccc21,?,4%,21µM*,21%,?,-14
CC(=O)c1cccc(NC(=O)COC(=O)CCC(=O)c2cccs2)c1,3%,3%,1%,9%,19%,20
CCOc1cc(S(=O)(=O)NCCCn2ccnc2)ccc1Cl,-7%,-7%,-16%,-7%,?,11
CCOC(=O)C1(CCCc2ccccc2)CCN(C(=O)c2ocnc2C)CC1,?,-20%,?,-4%,-30%,-20
SMILES,ELG1 DNA repair,HT1080 IDH1KD tx,TDP1 cell noCPT,HT1080-NT tox,TDP1 cell CPT,IL1B secr inh
COc1cccc(CN2CCN(C3CCN(c4ccccc4C)CC3)CC2CCO)c1 (stereo unspecified),?,-14%,18µM*,1%,?,-1
CCOCCCNC(=S)NCCCNc1nc2c(C)cc(C)cc2cc1C#N,-1%,-5%,18µM*,-2%,8.2µM*,-28
Cc1ccccc1CN(C)CC(=O)NC(C)CCc1ccccc1 (stereo unspecified),-19%,-20%,16µM*,2%,?,-8
Cc1ccccc1/C=C1\CCCc2ccccc2C1=O,?,-16%,-26%,-15%,-21%,0
CC1CCC(NC(=O)c2nn(C)c3c2CSc2ccccc2-3)CC1 (stereo unspecified),?,16%,?,13%,?,0
Clc1cccc(-c2ccc(-c3nc4ccccn4c3NCc3ccccc3)cc2)c1,?,?,23µM*,?,16µM*,?
O=C(Cc1ccccc1)N/N=C/c1ccc([N+](=O)[O-])s1,3%,?,23µM*,?,21µM*,-1
COc1ccc(F)c(CN2CCOc3ccc(CN4CCC(Oc5cccnc5)CC4)cc3C2)c1,/,/,?,/,-7%[9.04 µM],/
CC(O)(c1cccc(F)c1)c1nc(-c2cccc(F)c2)cs1 (stereo unspecified),/,?,?,?,?,-30
CCOC(=O)N1CCN(S(=O)(=O)c2ccc(F)c(C(=O)Nc3cccc(C)c3C)c2)CC1,-19%,-27%,?,-2%[9.24 µM],-24%,-6
Cc1nc2ccccn2c1C(=O)N/N=C/c1ccc2c(c1)OCO2,?,-23%,?,-12%,?,13
CCOc1c(CNCCNC(=O)c2nonc2N)cccc1OC,4%,-4%,-25%,?,?,-16
O=C1c2ccccc2C(=O)c2c(O)ccc(O)c21,/,/,-10%[9.04 µM],/,-6%[9.04 µM],/
CC(C)C(=O)NC(=S)/C=C1/N(C)c2ccccc2C1(C)C,?,?,8.2µM*,0%,18µM*,-3
COc1ccc(-c2nc3cccc(C)n3c2Nc2ccc(C)cc2)cc1,/,-26%,13µM*,-23%,20µM*,/
Cc1ccc(C)n1-c1nnc(N2CCCC(C(=O)NCc3ccc(F)cc3)C2)s1 (stereo unspecified),/,/,8.2µM*,/,18µM*,/
CC(C)NCC(O)(c1ccc(Cl)cc1)c1ccc(Cl)cc1,7%,-16%,21µM*,-17%,?,-84*
Cn1cc([N+](=O)[O-])c(C(=O)Nc2ccc(C3CCCCC3)cc2)n1,?,?,-18%,23µM*,?,/

# Source: PubChem
